Assay results: PubChem BioAssay AID2314 (National Center for Advancing Translational Sciences (NCATS), 2010)
Hit rate of the full screen: of about 300,000 compounds, about 37,000 (12%) were called active. Rule as the data show it: active = max response mostly above about 13% (no sharp cut-off); inactive = mostly below about 14%. For the sample, actives were picked, then their nearest neighbours and some compounds at random.

Assay: Cycloheximide Counterscreen for Small Molecule Inhibitors of Shiga Toxin; also: read at 38.3 µM for the half of the compounds with a filed dose; 0% is about no effect
Details: cell reporter, cycloheximide protein synthesis inhibition counterscreen; stronger effect = higher value

Structure (SMILES)	max response
CC(C)n1c(COc2ccccc2)nc2ccccc21	2.4% (inactive)
O=C(NC(Cc1ccc(O)cc1)C(=O)O)/C(=C/c1ccccc1)NC(=O)c1ccccc1 (configuration not stated)	18.4% (inactive)
O=C(Nc1c(-c2ccccc2)nc2c(Br)cc(Br)cn12)c1ccco1	14.7% (inactive)
O=C(NCc1cccc(Cl)c1)C1CCC(=O)N(C2CC2)C1 (configuration not stated)	0.588% (inactive)
COc1cc(NC(=O)CN(C)S(=O)(=O)c2ccc3nc(C)sc3c2)cc(OC)c1	-1.04% (inactive)
CN(C)/C=C/C(=O)c1ccccc1F	5.51% (inactive)
CC1(C)CC(=O)C2=C(C1)Nc1cc(C(=O)c3ccccc3)ccc1NC2c1ccccn1 (configuration not stated)	5.93% (inactive)
COc1ccc(-n2cc(-c3ccccc3)c3c(=S)nc[nH]c32)cc1	-2.8% (inactive)
COc1ccc(/C=C(\C#N)C(=O)ONC2=NCCCCC2)cc1	9.41% (inactive)
CN(C(=O)c1ccccn1)c1nnc(-c2ccccn2)s1	68.8% (active)
Cc1cc(C)cc(C(=O)N(CCc2ccccc2)C2=CC3CCC(C2)N3C)c1 (configuration not stated)	3.92% (inactive)
Brc1ccccc1/C=N/Nc1nc2ccccc2o1	35.3% (active)
CN1CCN(c2ncc3c(n2)CC(c2ccccc2F)CC3=O)CC1 (configuration not stated)	-2.88% (inactive)
COc1cc(OC)c(C(=O)OC(C)C(=O)Nc2cc(C(F)(F)F)ccc2Cl)cc1OC (configuration not stated)	4.97% (inactive)
O=[N+]([O-])/C=C/c1ccc2c(ccn2Cc2ccccc2)c1	-1.88% (inactive)
CCOCCCNC(=O)C(NC(=O)c1ccc(=O)[nH]c1)c1ccc(C)cc1 (configuration not stated)	-5.76% (inactive)
S=C(NCCc1ccccc1)N1CCCCC1	60.3% (active)
COc1cc(-c2noc(C3CCCN(S(=O)(=O)c4cccc(Cl)c4)C3)n2)cc(OC)c1OC (configuration not stated)	-4.41% (inactive)
O=C(/C=C/Nc1ccccc1OC(F)(F)F)C(F)(F)F	-2.95% (inactive)
CCCn1c(=O)c(C(=O)Nc2cc(C)ccn2)c(O)c2ccccc21	9.34% (active)
COC(=O)c1c(C)c(C)nc(N)c1C#N	5.15% (inactive)
CC(C)(C)c1ccc(CCC2OCC(CN3CCOCC3)O2)cc1 (configuration not stated)	16.4% (inactive)
CC(=O)N1c2ccc(S(=O)(=O)N3CCCC(C(=O)Nc4ccc(C)cc4C)C3)cc2CC1C (configuration not stated)	-0.234% (inactive)
CCS(=O)(=O)n1nc(-c2ccccc2)nc1SCc1ccccc1	62.5% (active)
O=C(Nc1cccc(F)c1)NC1CCCCCCC1	52.8% (active)
CCOc1ccc(NC(=O)Nc2cc(C)on2)cc1	43.6% (active)
Nc1nc(SCc2cccc(Br)c2)n[nH]1	0.308% (inactive)
